HDAC3 inh: HDAC3 deacetylase inhibitors, primary screen, biochemical, fluorescence, cell-free homogeneous; recombinant HDAC3, fluorogenic peptide/trypsin coupled; inhibition, % at 8.3 µM; Histone deacetylase 3 (Homo sapiens), O15379; AID 2718, 2010; actives 0.15% (n = 320,000); in the data active = inhibition above about 26%, passing the limit was not always enough
ALR H2O2 inh: inhibitors of human ALR sulfhydryl oxidase, primary screen, biochemical, H2O2 detection, HRP-luminol luminescence, single point | FAD-linked sulfhydryl oxidase ALR (Homo sapiens), P55789 | purified ALR, DTT oxidation | inhibition, % (no concentration beside the values) | actives 3.8% (n = 290,000) | AID 485317, 2010;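 active = mean replicate inhibition above about 79%, with every replicate also reaching it, limit read from the data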
Target sequence (P55789 whole entry, looked up): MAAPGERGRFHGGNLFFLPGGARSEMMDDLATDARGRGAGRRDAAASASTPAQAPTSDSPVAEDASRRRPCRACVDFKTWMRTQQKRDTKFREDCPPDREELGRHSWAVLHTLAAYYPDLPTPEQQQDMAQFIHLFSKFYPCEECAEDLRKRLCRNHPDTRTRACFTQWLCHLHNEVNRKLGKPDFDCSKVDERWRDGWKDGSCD
NPR1 activator: GC-A stimulated cGMP production enhancers – HEK293 GC-A cells, cGMP TR-FRET, EC30 ANP, primary screen; actives 0.14% (n = 370,000); Atrial natriuretic peptide receptor 1 (Homo sapiens), P16066; AID 1671463, 2021; activation, % at 10 µM; 0% at EC30 ANP, 100% saturating ANP; in the data active = activation above about 40%
GC-B act: human GC-B receptor activators, primary screen, HEK293 GC-B cells, cGMP TR-FRET, EC30 CNP | Atrial natriuretic peptide receptor 2 (Homo sapiens), P20594 | 0% at EC30 CNP, 100% saturating CNP | activation, % at 10 µM | actives 0.11% (n = 370,000);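 active = activation at 10 µM reaching about 35% in either raw or pattern-adjusted values, limit read from the data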
Hits are given with their value. This is one part of a sample in which hits are shown more often than they occur.

`Cc1ccc(NC(=O)COC(=O)/C=C/c2c(C)nn(-c3ccc(F)cc3)c2Cl)cc1F` gave HDAC3 inh inactive, ALR H2O2 inh inactive, NPR1 activator inactive and GC-B act inactive.
For O=C(NC(=S)N1CCN(c2ccccc2)CC1)c1ccccc1 the results were HDAC3 inh inactive, ALR H2O2 inh inconclusive, NPR1 activator inactive and GC-B act inactive.
COc1cc(CC(=O)N2CCN(C(=O)C3CCCO3)CC2)cc(OC)c1OC (stereo not given) was read as HDAC3 inh inactive, ALR H2O2 inh inactive, NPR1 activator inactive and GC-B act inactive.
CC(C)(C)OC(=O)C[C@@H]1C/C=C\C[C@@H](CC(=O)N[C@@H](CO)Cc2ccccc2)C(=O)NCCOC1=O was read as HDAC3 inh inactive, ALR H2O2 inh inactive, NPR1 activator inactive and GC-B act inactive.
Screening Oc1ccc(Br)cc1CN1CCCCCCC1 returned HDAC3 inh inactive, ALR H2O2 inh 99, NPR1 activator inactive and GC-B act inactive.
For Cc1cc(C)nc(N2CCN(C(=O)CSc3nc4ccccc4nc3N3CC(C)OC(C)C3)CC2)n1 (stereo not given) the results were NPR1 activator inactive and GC-B act inactive.
For O=C(Cn1cccc1C(=O)c1ccccc1)NCc1ccc(Cl)cc1 the results were HDAC3 inh inactive, ALR H2O2 inh 97, NPR1 activator inactive and GC-B act inactive.
For CCCCc1ccc(NC(=O)CSc2nc(=O)n(CCN3CCOCC3)c3c2CCC3)cc1 the results were HDAC3 inh inactive, ALR H2O2 inh 99.0, NPR1 activator inactive and GC-B act inactive.
OC(COc1ccc(CNCCc2ccccc2F)cc1)CN1CCCCC1 (stereo not given) was read as HDAC3 inh inactive, ALR H2O2 inh inactive, NPR1 activator inactive and GC-B act inactive.
`O=C(O)CSc1c[nH]c2ccccc12` gave HDAC3 inh inactive, ALR H2O2 inh 98.5, NPR1 activator inactive and GC-B act inactive.
For CCOc1ccc(NC(=O)CSc2nc(=O)n(CCCN3CCOCC3)c3c2CCC3)cc1 the results were HDAC3 inh inactive, ALR H2O2 inh 97.4, NPR1 activator inactive and GC-B act inactive.
For CCOC(=O)CSc1cc(-c2ccccc2)nc2ncnn12 the results were HDAC3 inh inactive, NPR1 activator inactive and GC-B act 41.8.
CN1C(=O)C2C(c3ccc(N(C)C)cc3)=NN(Cc3ccccc3)C2C1=O (stereo not given) was read as HDAC3 inh inactive, ALR H2O2 inh 99, NPR1 activator inactive and GC-B act inactive.
For C[C@H](CO)N1C[C@H](C)[C@@H](CN(C)S(=O)(=O)c2ccccc2)Oc2c(NC(=O)CCC(F)(F)F)cccc2C1=O the results were HDAC3 inh inactive, ALR H2O2 inh inactive, NPR1 activator inactive and GC-B act inactive.
Cc1ccc2nc(C3CCCCC3)c(Cc3ccccc3)n2c1 was read as NPR1 activator inactive and GC-B act inactive.
`O=C(O)c1ccc(CSCc2ccco2)cc1` gave HDAC3 inh inactive, ALR H2O2 inh 97, NPR1 activator inactive and GC-B act inactive.
For COc1ccc(CNC(=O)CSc2ncnc3ccccc23)cc1OC the results were HDAC3 inh inactive, ALR H2O2 inh 88.7, NPR1 activator inactive and GC-B act inactive.
Screening Cc1ccc(-c2nc(CSc3nc4ccccc4c(=O)n3C)cs2)cc1 returned HDAC3 inh inactive, ALR H2O2 inh 98, NPR1 activator inactive and GC-B act inactive.
`O=C(c1ccccc1)N1CCN(c2ccc(NCc3ccc4c(c3)OCO4)cc2)CC1` gave ALR H2O2 inh 89, NPR1 activator inactive and GC-B act inactive.
`O=C(OCc1ccccc1)N1CCC2CC1c1cc(NCCc3ccccc3)ccc12` (stereo not given) gave NPR1 activator inactive and GC-B act inactive.
Cc1ccc(-c2nc(NCCN(C)C)c3ccccc3n2)cc1 was read as HDAC3 inh inactive, ALR H2O2 inh inactive, NPR1 activator inactive and GC-B act inactive.
For COc1ccc(-c2cn[nH]c2-c2ccc(OCC(=O)NN)cc2O)cc1 the results were HDAC3 inh inactive, ALR H2O2 inh 78, NPR1 activator inactive and GC-B act inactive.
O=C(O)CCCC(=O)N1CCN(c2cccc(Cl)c2)CC1 was read as HDAC3 inh inactive, ALR H2O2 inh inactive, NPR1 activator inactive and GC-B act inactive.
For COc1ccc(N2CSC3=C(C#N)C(c4cccc(OC)c4OC)CC(=O)N3C2)cc1 (stereo not given) the results were HDAC3 inh 56, ALR H2O2 inh inactive, NPR1 activator inactive and GC-B act inactive.
`Cc1ccc(S(=O)(=O)NCc2ccc(C(=O)NC3CCCCC3)cc2)cc1` gave HDAC3 inh inactive, ALR H2O2 inh inactive, NPR1 activator inactive and GC-B act inactive.
`Cc1cc(F)ccc1-c1cc(C(=O)NCc2cccc(C(F)(F)F)c2)[nH]n1` gave NPR1 activator inactive and GC-B act inactive.
Screening N#CCc1cc2ccc3cccc4ccc(c1)c2c34 returned HDAC3 inh inactive, ALR H2O2 inh inactive, NPR1 activator inactive and GC-B act inactive.
Nc1nc(CN2CCN(C(=O)c3ccco3)CC2)nc(Nc2cccc(Cl)c2)n1 was read as HDAC3 inh inactive, ALR H2O2 inh 94.9, NPR1 activator inactive and GC-B act inactive.
`C=CCn1c(COc2cc(C)ccc2C(C)C)nnc1SCC(=O)c1c(N)n(C)c(=O)n(C)c1=O` gave HDAC3 inh inactive, ALR H2O2 inh inactive, NPR1 activator inactive and GC-B act inactive.
`COc1ccc(C)cc1Nc1c2c(nc3ccccc13)CCC2` gave HDAC3 inh inactive, ALR H2O2 inh inconclusive, NPR1 activator inactive and GC-B act inactive.
Screening CCOc1ccc(NC2c3ccccc3C(=O)N2Cc2ccco2)cc1 (stereo not given) returned HDAC3 inh inactive, ALR H2O2 inh 98, NPR1 activator inactive and GC-B act inactive.
`COC(=O)[C@]12C[C@H](CC(=O)NCCCN3CCCC3=O)C(=O)N(Cc3ccccc3)C1=C[C@H](COCc1ccccc1)O[C@@H]2C` gave NPR1 activator inactive and GC-B act inactive.
For CCC(=O)Nc1cccc(C(=O)c2ccc(C)c(C)c2)c1 the results were HDAC3 inh inactive, ALR H2O2 inh inactive, NPR1 activator inactive and GC-B act inactive.
`COc1cc(C)c(N)cc1C(C)C` gave HDAC3 inh inactive, ALR H2O2 inh 98, NPR1 activator inactive and GC-B act inactive.
`O=C(CNc1cc(S(=O)(=O)N2CCOCC2)ccc1NCC1CCCO1)Nc1cccc(F)c1` (stereo not given) gave HDAC3 inh inactive, ALR H2O2 inh inactive, NPR1 activator inactive and GC-B act inactive.
Screening CN(C)c1ccc(NC(=O)CC2NCCNC2=O)cc1 (stereo not given) returned HDAC3 inh inactive, ALR H2O2 inh 99, NPR1 activator inactive and GC-B act inactive.
Screening Cc1ccc2nc(C)c(C)nc2c1N returned HDAC3 inh inactive, ALR H2O2 inh inactive, NPR1 activator inactive and GC-B act inactive.
